# Source: ChEMBL document CHEMBL3988442, “University of Dundee, Small-Polar-MMV Screening Library” (2021)
# About 13,000 (27%) of roughly 48,000 compounds showed an effect of 50% or more. This is one part of the list.
# Tested on: Wolbachia pipientis
# Experiment: Anti-Wolbachia Cell-Based Screen
# Type: functional
# Parameters: scale not given: in the data most compounds retested in dose-response had high values
# Details: 5 µM
row,SMILES,Percent Effect [%]
1,Cc1ncccc1O[C@H]1CCN(C(=O)Cc2cccs2)CC[C@@H]1O,6.577
2,CCC(CO)N(Cc1cccs1)C(=O)CSC (stereo unspecified),-12.18
3,Cn1nc(C(=O)NC2CC(C)(C)NC(C)(C)C2)cc1NC(=O)C1CC1,-0.3555
4,O=C(NC[C@H]1OC[C@@H](NC2CCOCC2)[C@@H]1O)Nc1ccccc1,14.81
5,COCCN1C(=O)CC[C@]12CC[C@@H](NCc1cccc(C)n1)CC2.O=C(O)C(F)(F)F,-11.86
6,CCS(=O)(=O)N1CCCC(Cc2cnccn2)C1 (stereo unspecified),118.2
7,CSCC(C)(O)CNC(=O)c1ccc(F)cc1Cl (stereo unspecified),16.17
8,Cc1ccc(C2CC(=O)NCc3nc(N)sc32)cc1C (stereo unspecified),0.1432
9,CC[C@H](CO)NC(=O)c1coc(COc2cccc(F)c2F)n1,-21.32
10,COc1cc(C)ccc1OCc1nc(C(=O)N2CCCO2)co1,-7.138
11,COc1ccc(CN(Cc2ccco2)Cc2[nH]cnc2C)c(OC)c1.O=C(O)CC(O)(CC(=O)O)C(=O)O,111.9
12,CN(Cc1cn2c(n1)CN(C(=O)c1cccn1C)CC2)Cc1ccco1,10.07
13,C[S+]([O-])c1ccc(NC(=O)CC2=CCCCC2)cc1 (stereo unspecified),-2.422
14,COc1cnc(N2CCCC(c3ncc[nH]3)C2)nc1 (stereo unspecified),-2.958
15,Cc1noc(C)c1CCC(=O)NCCc1cccs1,18.14
16,Cc1ccc(C(=O)N2CCc3ncc(Cn4cccn4)n3CC2)o1,95.36
17,O=S1(=O)c2cccnc2OC(COc2ccccc2)CN1CC1CC1 (stereo unspecified),113.6
18,Cc1cc(CN2CCN(C(=O)NCc3nc(C)cs3)CC2)on1,-3.882
19,Cn1ccc2c(ccn2CC(=O)Nc2ccc(Br)cc2)c1=O,150.6
20,CC(C)c1nc2n(n1)CC(NCc1cc3ccccc3o1)CC2 (stereo unspecified),-25.06
21,COc1c(CNC2CCCN(c3ncccn3)C2)c(C(C)C)nn1C (stereo unspecified),105

row,SMILES,Percent Effect [%]
1,COc1ccc(CN2CC(=O)N(c3ccc(C)cc3)CC2C)cc1O (stereo unspecified),-1.266
2,Cc1csc(N2CCN(CC(=O)Nc3cccnc3)CC2C)n1 (stereo unspecified),114.5
3,Cc1nonc1CN(C)Cc1cnn(-c2ccc(F)cc2)c1,116.4
4,Cc1cc(-c2cc(F)ccc2C(=O)O)nc(C2CCCCN2C(C)C)n1 (stereo unspecified),125.8
5,CC(C)Cn1c2c(ccc1=O)CC(N)CC2 (stereo unspecified),-23.17
6,CNC(=O)c1cn2cc(-c3ccccc3Cl)n(CC=C(C)C)c(=O)c2n1,16.22
7,Cc1ccc(-c2nc(CNC3CCc4ncnn4C3)co2)cc1 (stereo unspecified),77.78
8,CC(C)c1nccn1C(C)C(=O)N1CCN(c2cnccn2)CC1 (stereo unspecified),8.025
9,CN(C)c1ncc(-c2cncnc2)c(C2CNCCO2)n1.Cl (stereo unspecified),130
10,Cc1cc(C)n(C2CCN(C(=O)CN3C(=O)CSc4ccccc43)C2)n1 (stereo unspecified),-2.821
11,CCn1ncnc1C(C)Nc1cc(C2CCNCC2)nc(C)n1 (stereo unspecified),90.92
12,CCOCCN1CCN(c2ccc(C#N)cn2)CC1,109.9
13,Cn1cc(N2C(=O)CC[C@@H]3[C@H]2CCN3C(=O)c2cscn2)cn1.O=C(O)C(F)(F)F,-22.63
14,CC(C)(C)CNC1(Cc2cc(C(C)(C)O)on2)COC1,-22.48
15,CN(C)S(=O)(=O)N1CCC(c2c(C(N)=O)sc3ccccc23)C1 (stereo unspecified),94.67
16,CC(C)C(C)N(C)Cc1nnc(-c2ccco2)o1 (stereo unspecified),-1.497
17,CS(=O)(=O)c1ccc(-c2c[nH]c([C@@H]3COCCN3)n2)cc1,22.57
18,Cn1ccnc1CN1CCCN(C(=O)c2ccc3ccccc3c2)CC1,100.6
19,CC(C)(C)c1ncc(C(=O)NCCNC(=O)c2ccccc2)s1,3.571
20,CN(Cc1cccc2ncccc12)C(=O)CCC(F)(F)F,-3.963
21,O=C(CN1CCCNC1=O)Nc1ccccc1C(=O)C1CCCC1,8.695

row,SMILES,Percent Effect [%]
1,CCCN1CCN(C(=O)c2cc[nH]n2)[C@H]2CS(=O)(=O)C[C@H]21,3.177
2,O=C(O)C(F)(F)F.O=C(c1ccco1)N1CCOCC2(CCN(C3CCOCC3)C2)C1 (stereo unspecified),7.241
3,O=C(O)C(F)(F)F.O=C1N(Cc2cccnc2)CCC12CCCN(c1ncc(F)cn1)C2 (stereo unspecified),109.4
4,COCC1CN(Cc2sccc2C)Cc2nnn(CC3CC3)c21.O=C(O)C(F)(F)F (stereo unspecified),8.391
5,Cn1c(=O)oc2cc(Nc3ncc(C#N)cc3Cl)ccc21,-1.67
6,CSc1ncccc1C(=O)N(C)CCc1scnc1C,0.9599
7,CN(C)S(=O)(=O)N1C[C@@H]2CC[C@H](C1)N(CCC(=O)NCc1ccco1)C2,-9.336
8,CC(C)(O)c1cc(CC2(NCc3ccco3)COC2)no1,-7.158
9,Cc1nc[nH]c1CN(Cc1ccccc1)Cc1nccs1,10.51
10,Cc1cc(N2CCN(C(=O)c3cc(Cl)c[nH]3)CC2)nc(C(C)C)n1,-12.01
11,Cn1ccnc1CN1CCCN(C(=O)c2ccc3c(c2)OCO3)CC1,100.5
12,O=C(O)C(F)(F)F.O=C(O)C(F)(F)F.O=C(c1ccncc1)N1CCN2C[C@H](Oc3cccc(F)c3)C[C@H]2C1,3.231
13,COCCN1CCN(Cc2nnc(-c3occc3C)o2)CC1,0.1537
14,CC1CN(CC(=O)NC(=O)NCc2cccs2)CCN1CC(F)(F)F (stereo unspecified),103.7
15,O=C(c1ccc(Br)o1)N1CCCCC1Cn1cccn1 (stereo unspecified),0.8504
16,Cc1cccc(CN2C[C@@H](CN3CCCN(C)CC3)C[C@H](CO)C2)n1,-14.48
17,Cn1nccc1C(=O)NC(C)(C)c1noc(C(C)(C)C)n1,27.22
18,CN(C)C(CNC(=O)c1cc2c([nH]c1=O)CCCC2=O)c1ccsc1 (stereo unspecified),7.24
19,CCC(CO)N(CC=C(C)C)Cc1ccsc1 (stereo unspecified),-1.911
